From PubChem
PV pol inh: poliovirus RNA polymerase inhibition; AID 588519; poliovirus polymerase elongation, fluorescence polarization; active compounds read low; P03300; hit rate 0.66% among 150,000; % elongation, % (compound at 16.7 µg/mL); in the data active = % elongation below about 90%
Mtb MenB inh: inhibitors of Mycobacterium tuberculosis MenB enzyme; P9WNP5; MenB enzyme assay, absorbance read-out; inhibition, % (no concentration beside the values); hit rate 0.43% among 100,000; in the data active = inhibition above about 21%, passing the limit was not always enough
AID504770: growth inhibitors of E. coli YBA685 in a screen for V. cholerae RctB (chromosome II replication) inhibitors; E. coli YBA685 rctB-dependent plasmid, OD600 growth, 3 h; active compounds read low; z-score (test concentration not listed); hit rate 0.27% among 130,000; AID 504770; in the data active = z-score below about -2, passing the limit was not always enough
MbtI inh: MbtI salicylate synthase inhibition; P9WFX0; AID 493033; inhibition, % (test concentration not listed); hit rate 0.89% among 100,000; purified MbtI enzyme, fluorescence intensity read-out; in the data active = inhibition mostly above about 56%, no sharp cut-off; inactive = mostly below about 77%
Target sequence (P9WFX0 whole entry, looked up): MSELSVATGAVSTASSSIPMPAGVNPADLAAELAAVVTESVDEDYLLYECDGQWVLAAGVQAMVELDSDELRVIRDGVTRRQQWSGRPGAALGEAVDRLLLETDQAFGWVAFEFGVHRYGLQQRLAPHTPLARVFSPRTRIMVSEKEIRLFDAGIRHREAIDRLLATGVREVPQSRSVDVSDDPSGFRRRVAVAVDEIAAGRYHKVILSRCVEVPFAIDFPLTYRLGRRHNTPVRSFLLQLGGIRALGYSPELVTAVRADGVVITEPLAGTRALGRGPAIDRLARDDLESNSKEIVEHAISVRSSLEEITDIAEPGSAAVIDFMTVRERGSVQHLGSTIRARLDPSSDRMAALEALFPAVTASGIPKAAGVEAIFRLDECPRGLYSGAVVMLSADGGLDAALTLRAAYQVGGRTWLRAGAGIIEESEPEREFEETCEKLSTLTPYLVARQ
Starred values were filed as active, the others as inactive; x = no result given. An excerpt weighted towards active compounds, which were near 1.5% of everything screened.

SMILES	PV pol inh	Mtb MenB inh	AID504770	MbtI inh
CCCCn1c(=S)[nH]c2ccccc21	102	-12	-0.55	12
CCS(=O)(=O)c1ccc2oc(SCC(=O)N3CC(C)OC(C)C3)nc2c1 (configuration not stated)	106	20	-1.1	-10
O=C1CCCC(=O)C1C(c1ccc(-c2cc(C(F)(F)F)ccc2Cl)o1)C1C(=O)CCCC1=O	102	-20	-0.85	99*
O=C(Sc1cccs1)C1COc2ccccc2O1 (configuration not stated)	x	x	-2.3*	x
Nc1ccccc1-c1nnn(CC(=O)NC2CCCC2)n1	103	-16	-0.3	-16
c1ccc2oc(SCCSc3nc4ccccc4o3)nc2c1	106	-1	0	x
C=CCN1C(=O)/C(=C\c2ccc(O)c(Br)c2)C(=O)NC1=S	100	-48	-0.25	14
CC(C)Cc1ccc([C@H](C)C(=O)O)cc1	99	-8	x	x
CSc1nn(C)c2cnn(C)c(=O)c12	55*	-2	-0.8	71
c1ccc(CNCCc2c[nH]c3ccccc23)cc1	x	x	0.95	-2
C1CCC2(CC1)C1=C(CCCC1)Nc1nnnn12	100	32*	0.65	1
O=c1[nH]c2ccccc2c(O)c1-c1nc2ccccc2c(=O)[nH]1	104	43*	1.5	-255
CCOc1cc(CNc2ncn[nH]2)ccc1OCC(=O)NC(C)(C)C	101	-12	-2.5*	-10
CCCCN(C)C(=O)CCC(=O)NNc1nc2ccccc2c2nc(C)nn12	81*	x	x	x
N#Cc1ccc(NC(=O)CCCc2ccccc2)cc1	99	-22	-1	0
O=C1C=CC(=O)C(CCC2=CC(=O)C=CC2=O)=C1	101	14	0.6	98*
O=c1[nH]c(=S)[nH]nc1Cc1ccc(Cl)c(Cl)c1	102	-27	-0.4	58*
NCCn1ccc2ccccc21	99	-18	-0.45	6
S=c1[nH]nc(COc2ccccc2Cl)n1C1CC1	x	-19	0.65	84*
Cc1ccc(S(=O)(=O)N[C@@H](Cc2ccccc2)C(=O)CCl)cc1	102	-14	x	64*
N#CSc1ccc2nc(N)sc2c1	94	1	-1.4	53*
CCC(C)[C@@H](CO[C@@H](Cc1ccccc1)C(=O)N[C@@H](CCS(C)(=O)=O)C(=O)OC(C)C)NC[C@@H](N)CS (some centres not stated)	103	-13	x	67*
CCCCN(Cc1ccccc1)C(=O)C1CCN(Cc2cccc(O)c2)CC1	103	-3	-0.4	x
CC1(C)CC(=O)c2c([nH]c(-c3ccccc3)c2-c2ccccc2)C1	103	-20	3	x
CC(C)(C)C1CCc2onc(C(=O)Nc3sc4c(c3C(N)=O)CCCC4)c2C1 (configuration not stated)	79*	x	x	x
SMILES	PV pol inh	Mtb MenB inh	AID504770	MbtI inh
O=C1CS/C(=N\c2nccs2)N1	117	-28	-2.8*	-1
Cc1onc(-c2ccccc2)c1CNC(=O)C1CCCCC1	x	x	-0.4	x
COc1ccc(-c2noc(=O)n2Cc2cccc(C)c2)cc1	103	11	0.35	-4
CCN(CC)c1ccc(C=C2C(=O)OC3(CCCC3)OC2=O)cc1	110	-96	-0.1	72*
COc1ccc([C@H]2[C@@H](C(=O)O)c3ccccc3C(=O)N2Cc2ccc3c(c2)OCO3)cc1	38*	6	0	4
CNS(=O)(=O)c1ccc2ccccc2c1	101	x	0.6	-2
CCOC(=O)C(Sc1nc2c(c(=O)[nH]1)CCCC2)c1ccccc1 (configuration not stated)	x	-10	-0.35	74*
COC(=O)Cc1nc(-c2ccccc2)cs1	86*	6	0.05	10
COc1ccc(C(=O)N/N=c2/c(=O)c(=O)c3ccccc23)cc1	52*	-25	-0.2	-6
Cc1ccc(C(c2nnnn2C(C)(C)C)N2CCC(C)CC2)cc1 (configuration not stated)	103	-13	-2.1	-7
Cc1ccc(C(=O)C(C)OC(=O)C2=COCCO2)cc1C (configuration not stated)	90*	1	0.3	1
CCCC/C(C)=N/N1C(C)CCCC1C (configuration not stated)	104	-5	-0.4	-5
CCOC(=O)Cc1c[nH]c2ccccc12	100	6	1.1	-16
N#C/C(C(N)=O)=C(/S)Nc1ccccc1	101	-16	-3.8*	30
O=C(Sc1ccc(Cl)cc1)c1ccno1	96	-5	-0.55	65*
O=C(Nc1cccc(F)c1)[C@H](CSCc1ccccc1)N1Cc2ccccc2C1=O	84*	x	x	x
COC(=O)c1c(-c2cccs2)csc1NC(=O)c1ccc(C)cc1	76*	x	x	x
COc1ccccc1-n1cc(C(=O)c2ccccc2O)cc(C#N)c1=O	113	-20	-0.2	96*
COC(=O)COc1ccc(S(=O)(=O)Nc2ccc(C(F)(F)F)cc2)cc1	98	0	-0.85	-14
Cc1csc2nc(CSc3nc4ccc(Cl)cc4c(=O)n3CC(C)C)cc(=O)n12	104	2	1.1	5
COC1=CC(=O)c2ccccc2C1=O	85*	-7	-2.6*	3
O=C(CSc1nc2ccccc2s1)c1ccc[nH]1	58*	-43	0.3	10
O=C1C=C(Nc2ccc(F)c(C(F)(F)F)c2)c2ccccc2C1=O	62*	-4	2.5	x
CN/N=C/c1cc2cc(OC)ccc2nc1Cl	100	-17	-3	18
CC(C)(C)c1nc(N2CCN(C(=O)c3ccco3)CC2)c2nnn(Cc3ccccc3Cl)c2n1	103	24*	0.85	23
SMILES	PV pol inh	Mtb MenB inh	AID504770	MbtI inh
N#CC1=C(N)SC(N)=C(C#N)C1C1CCCCC1	x	x	-0.65	x
O=C(c1cccs1)c1coc2ccc(O)c(CN3CCCCC3)c12	x	x	2.1	14
CC(C)c1ccc(C2C3=C(CC(c4cccs4)CC3=O)Nc3ncnn32)cc1 (configuration not stated)	103	-48	-0.8	-7
O=C(C1CCN(c2ccc(N3CCOCC3)nn2)CC1)N1CCN(c2ccccc2)CC1	x	x	0.55	x
CCOC(=O)c1sc(NC(=O)c2ccccc2)c(SC#N)c1C	x	x	-0.2	x
CS(=O)(=O)N(CCc1ccccc1)CC(=O)N1CCOCC1	102	34*	0.25	0
CCOc1cc(S(=O)(=O)NCc2ccc(OC)cc2)c(OCC)cc1-n1cnnn1	102	23	1.6	48
Cc1ccc(Cl)cc1N1CCN(CCCNc2ncnc3c2nc2n3CCCCC2)CC1	104	-25	0.1	-12
CC(C)N(Cc1c(O)ccc2c(=O)c(-c3ccccc3)coc12)C(C)C	x	x	-0.5	-31
CCC(c1n[nH]c(=S)o1)N(C)C (configuration not stated)	89*	-51	-0.3	84*
CN1CCN(c2ccc(Nc3ccnc4cc(Cl)ccc34)cc2Cl)CC1	89*	0	-0.25	x
CCS(=O)(=O)N1CCN(S(=O)(=O)c2ccc(C)cc2)CC1	100	-14	-0.25	-18
O=C(Nc1ccc(Br)c(C(F)(F)F)c1)c1ccc(=O)[nH]c1	105	-8	-0.35	9
CNC(=O)c1c(C)nc(SCC(=O)OCC(=O)Nc2ccc(C)c(C)c2)c(C#N)c1-c1ccco1	103	-33	1.6	2
COc1ccc(/C=c2\sc3ncnn3c2=O)cc1	89*	-27	-0.3	-10
CN(Cc1ccccc1)c1ncnc2c1oc1ccccc12	106	-33	-0.5	-15
O=C(CCCn1sc2ccccc2c1=O)NCc1cccs1	105	-13	0.65	82*
COC(=O)c1c(NC(=O)CSc2nc(-c3ccco3)cc(C(F)(F)F)n2)sc2c1CCCC2	99	-5	0.1	57*
CC(C)NC(=O)CSc1nc2ccccc2s1	105	-31	1.8	30
